Laboratory results reported in PubChem BioAssay AID1159580 (chemical genetic matrix, 2015).
Hit rate of the full screen: of about 5,500 compounds, about 2,000 (36%) were called active. Inconclusive results (about 18%) are left out. Cut-off read from the data, not from the text of the source: active = normalized growth mostly below about 0.91 (no sharp cut-off); inconclusive = no clear call, values can overlap the other calls; inactive = mostly above about 0.92. The list shows a part of the results.

Assay: chemical genetic growth profiling, strain panel (AID 1159580);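 note: tested at 20 µM; growth read once vehicle control cultures reached saturation at 30 °C; 1 = growth at the plate median or of vehicle wells; lower values mean less growth of the strain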
Settings: S. cerevisiae deletion strains, growth OD
[1] = locus YAR019C, strain CDC15, active compounds read low
[2] = locus YBL105C, strain PKC1, active compounds read low
[3] = locus YBR135W, strain CKS1, active compounds read low
[4] = locus YBR136W, strain MEC1, active compounds read low
[5] = locus YBR160W, strain CDC28, active compounds read low
[6] = locus YDL017W, strain CDC7, active compounds read low
[7] = locus YDL028C, strain MPS1, active compounds read low
[8] = locus YDL101C, strain DUN1, active compounds read low
[9] = locus YDL108W, strain KIN28, active compounds read low
[10] = locus YDL132W, strain cdc53, active compounds read low
[11] = locus YDL214C, strain PRR2, active compounds read low
[12] = locus YDR052C, strain DBF4, active compounds read low
[13] = locus YDR054C, strain cdc34, active compounds read low
[14] = locus YDR226W, strain ADK1, active compounds read low
[15] = locus YDR477W, strain SNF1, active compounds read low
[16] = locus YER123W, strain YCK3, active compounds read low
[17] = locus YER133W, strain GLC7, active compounds read low
[18] = locus YFL009W, strain cdc4, active compounds read low
[19] = locus YFL029C, strain CAK1, active compounds read low
[20] = locus YFR003C, strain YPI1, active compounds read low
[21] = locus YFR019W, strain FAB1, active compounds read low
[22] = locus YFR028C, strain CDC14, active compounds read low
[23] = locus YGR040W, strain KSS1, active compounds read low
[24] = locus YGR052W, strain FMP48, active compounds read low
[25] = locus YGR092W, strain DBF2, active compounds read low
[26] = locus YHR030C, strain SLT2, active compounds read low
[27] = locus YHR079C, strain IRE1, active compounds read low
[28] = locus YHR082C, strain KSP1, active compounds read low
[29] = locus YHR205W, strain SCH9, active compounds read low
[30] = locus YIL147C, strain SLN1, active compounds read low
[31] = locus YJL095W, strain BCK1, active compounds read low
[32] = locus YJL128C, strain PBS2, active compounds read low
[33] = locus YJL157C, strain FAR1, active compounds read low
[34] = locus YJR016C, strain ILV3, active compounds read low
[35] = locus YJR066W, strain TOR1 (second series), active compounds read low
[36] = locus YJR066W, strain TOR1, active compounds read low
[37] = locus YKL048C, strain ELM1, active compounds read low
[38] = locus YKL067W, strain YNK1, active compounds read low
[39] = locus YKL101W, strain HSL1, active compounds read low
[40] = locus YKL193C, strain SDS22, active compounds read low
[41] = locus YKL203C, strain TOR2, active compounds read low
[42] = locus YLR113W, strain HOG1, active compounds read low
[43] = locus YLR133W, strain CKI1, active compounds read low
[44] = locus YLR403W, strain SFP1, active compounds read low
[45] = locus YML070W, strain DAK1, active compounds read low
[46] = locus YMR001C, strain CDC5, active compounds read low
[47] = locus YMR205C, strain PFK2 (second series), active compounds read low
[48] = locus YMR277W, strain FCP1, active compounds read low
[49] = locus YNL006W, strain LST8, active compounds read low
[50] = locus YNL020C, strain ARK1, active compounds read low
[51] = locus YNL161W, strain CBK1, active compounds read low
[52] = locus YNL183C, strain NPR1, active compounds read low
[53] = locus YNL207W, strain RIO2, active compounds read low
[54] = locus YNL222W, strain SSU72, active compounds read low
[55] = locus YNL307C, strain MCK1 (second series), active compounds read low
[56] = locus YOL078W, strain AVO1, active compounds read low
[57] = locus YOL136C, strain PFK27, active compounds read low
[58] = locus YOR061W, strain CKA2, active compounds read low
[59] = locus YOR119C, strain RIO1, active compounds read low
[60] = locus YOR231W, strain MKK1, active compounds read low
[61] = locus YOR329C, strain SCD5, active compounds read low
[62] = locus YPL031C, strain PHO85, active compounds read low
[63] = locus YPL153C, strain RAD53, active compounds read low
[64] = locus YPL204W, strain HRR25, active compounds read low
[65] = locus YPL209C, strain IPL1, active compounds read low
[66] = locus YPL256C, strain CLN2, active compounds read low
[67] = locus YPR025C, strain CCL1, active compounds read low
[68] = locus YPR106W, strain ISR1, active compounds read low
[69] = locus YPR111W, strain DBF20, active compounds read low
[70] = strain NNK1, active compounds read low
[71] = strain TSCII, active compounds read low

Measured: normalized growth

Clc1ccccc1-c1csc(-c2ccncc2)n1
inactive: [1] 0.962 | [2] 0.966 | [3] 0.964 | [4] 0.968 | [5] 0.962 | [6] 0.964 | [7] 0.966 | [8] 0.963 | [9] 0.965 | [10] 0.966 | [11] 0.971 | [12] 0.977 | [13] 0.922 | [14] 0.966 | [15] 0.937 | [16] 0.895 | [17] 0.945 | [18] 0.942 | [19] 0.964 | [20] 0.964 | [21] 0.961 | [22] 0.96 | [23] 0.951 | [24] 1.02 | [25] 0.85 | [26] 0.946 | [27] 0.923 | [28] 1.12 | [29] 1.03 | [30] 0.962 | [31] 0.829 | [32] 0.933 | [33] 0.93 | [34] 0.964 | [35] 0.94 | [36] 1.02 | [37] 0.99 | [38] 0.974 | [39] 0.987 | [40] 0.949 | [41] 0.992 | [42] 0.969 | [43] 0.979 | [44] 0.927 | [45] 0.977 | [46] 0.963 | [47] 0.972 | [48] 0.963 | [49] 0.97 | [50] 0.965 | [51] 0.96 | [52] 1.07 | [53] 0.962 | [54] 0.965 | [55] 0.971 | [56] 0.957 | [57] 0.97 | [58] 0.99 | [59] 0.981 | [60] 0.988 | [61] 0.964 | [62] 0.918 | [63] 0.925 | [64] 0.93 | [65] 0.965 | [66] 1.03 | [67] 0.968 | [68] 0.965 | [69] 0.97 | [70] 0.97 | [71] 0.951

Clc1ccccc1-c1csc(-c2cccnc2)n1
active: [8] 0.913 | [13] 0.848 | [15] 0.649 | [17] 0.565 | [23] 0.647 | [26] 0.591 | [31] 0.247 | [40] 0.88 | [41] 0.572 | [42] 0.694 | [48] 0.869 | [53] 0.86 | [59] 0.609 | [61] 0.902 | [62] 0.566 | [63] 0.563 | [64] 0.553 | [66] 0.774 | [71] 0.874
inactive: [1] 0.893 | [2] 0.934 | [3] 0.924 | [4] 0.929 | [5] 0.923 | [6] 0.928 | [7] 0.923 | [9] 0.924 | [10] 0.932 | [11] 0.822 | [12] 0.917 | [14] 0.931 | [16] 0.673 | [18] 0.932 | [19] 0.889 | [20] 0.93 | [21] 0.783 | [22] 0.939 | [24] 0.769 | [25] 0.541 | [27] 0.636 | [28] 0.894 | [29] 0.758 | [30] 0.922 | [32] 0.926 | [33] 0.773 | [34] 0.902 | [35] 0.686 | [36] 0.67 | [37] 0.968 | [38] 0.866 | [39] 0.9 | [43] 0.842 | [44] 0.662 | [45] 0.787 | [46] 0.913 | [47] 0.864 | [49] 0.913 | [50] 0.838 | [51] 0.919 | [52] 0.829 | [54] 0.916 | [55] 0.82 | [56] 0.89 | [57] 0.819 | [58] 0.896 | [60] 0.756 | [65] 0.909 | [67] 0.915 | [68] 0.932 | [69] 0.938 | [70] 0.932
